# Most compounds without a hit are left out; they make up all but 8.7% or so of the library.
# G9a inh – qHTS Assay for Inhibitors of Histone Lysine Methyltransferase G9a. actives 8.8% (n = 350,000). G9a H3K9 monomethylation, AlphaScreen, 2 h. Potency, µM (highest dose often 102 µM), hits mostly inhibitors; note: nearly all actives have a fitted effect of over 75% in size
#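 Quantitative HTS format: methyltransferase activity on a biotin-tagged H3K9 peptide is measured by AlphaScreen, using a rabbit anti-monomethyl-H3K9 antibody with streptavidin donor and anti-IgG acceptor beads. Final levels are 20 nM enzyme, 500 nM peptide, 20 uM SAM; 2 h RT.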
# Sfp PPTase inh – qHTS Assay for Inhibitors of Bacillus subtilis Sfp phosphopantetheinyl transferase (PPTase) | 4'-phosphopantetheinyl transferase ffp (Bacillus subtilis), Q9F4F7 | Biochemical Sfp PPTase activity, qHTS | Potency, µM, actives largely listed as inhibitors | actives 3.5% (n = 310,000);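 note: the enzyme is Sfp with the accession as filed and its product quenches rhodamine fluorescence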
#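 With Hepes-Na pH 7.6 buffer containing 10 mM MgCl2, Sfp (15 nM) modified BHQ-2-YbbR (12.5 uM) using rhodamine-CoA (5 uM). Two reads 30 minutes apart at 525/598 nm yielded each well's rate.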
# BAZ2B inh – qHTS Assay for Inhibitors of BAZ2B. Bromodomain adjacent to zinc finger domain protein 2B (Homo sapiens), Q9UIF8. AlphaScreen BAZ2B-H3K14Ac peptide displacement. Potency, µM (series often up to 114 µM), usual class: inhibitors. actives 4.4% (n = 360,000); note: nearly all actives have a fitted effect of over 60% in size
#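 Protein-peptide AlphaScreen: BAZ2B 50 nM, b-H3K14Ac 50 nM, 1x PBS pH 7.4 + 0.01% Tween-20. Preincubation 30 min RT; cpd 30 min RT (top 110 uM); beads 20 min RT, light-protected.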
# HP1b binding inh – HTS for Inhibitors of HP1-beta Chromodomain Interactions with Methylated Histone Tails; Chromobox protein homolog 1 (Homo sapiens), P83916; AlphaScreen HP1-beta / biotin-H3K9me3 peptide binding; Potency, µM (titrated, usually from 114 µM), actives largely listed as inhibitors; actives 0.56% (n = 390,000); note: nearly all actives have a fitted effect of over 70% in size
#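 Compound inhibition of the preformed complex between 50 nM HP1-beta and 50 nM biotinylated H3K9me3 peptide was read by AlphaScreen. Buffer was PBS pH 7.4 with 0.01% Tween-20. Incubations ran 30 min at room temperature, with 10 ug/mL donor/acceptor beads.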
# 12-LOX inh – Primary qHTS assay for inhibitors of human arachidonate 12S-lipoxygenase (ALOX12): Round 2; Polyunsaturated fatty acid lipoxygenase ALOX12 (Homo sapiens), P18054; purified 12hLO, xylenol orange hydroperoxide absorbance; Potency, µM (series often up to 108 µM), usual class: inhibitors; actives 1.1% (n = 580,000); AID 1671190, 2021
#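 Purified human 12hLO (150 nM final) in 25 mM Hepes, 0.01% Triton X-100, pH 7.0 was preincubated 15 min at room temperature with compound. Then 40 uM arachidonic acid was added, 30 min. Hydroperoxide was read by Fe-XO absorbance ratio 573/405 nm.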
# JMJD2A Tudor – qHTS Assay for Inhibitors of JMJD2A-Tudor Domain; Lysine-specific demethylase 4A (Homo sapiens), O75164; AlphaScreen JMJD2A-Tudor / H3K4me3 peptide binding; Potency, µM (highest dose often 114 µM), actives largely listed as inhibitors; actives 4.4% (n = 390,000); AID 504339, 2011; note: nearly all actives have a fitted effect of over 50% in size
# A number is an active result; . = inactive; ? = inconclusive; / = not tested or not shown; ! = a repeat was not active; [ ] = another dose, or the depositor's remark. Calls come from the whole dose curve; as a rule, active = well fitted curve in the direction sought with a large enough effect; inconclusive = small, poorly fitted or top-dose-only effect, or another doubt; inactive = no such curve, though single readings can be large; an effect the other way counts as inactive or inconclusive.
SMILES,G9a inh,Sfp PPTase inh,BAZ2B inh,HP1b binding inh,12-LOX inh,JMJD2A Tudor
COc1ccc(N=Cc2c(O)c3ccccc3oc2=O)cc1,?,.,.,.,.,.
CCc1c(C)[nH]c2ccc(OC)cc2c1=O,/,/,/,/,.,/
CCOc1ccc(/C(O)=C2/C(=O)C(=O)N(c3ccccn3)C2c2ccc(Cl)cc2)c(C)c1 (stereo not drawn),?,.,?,.,?,?
COc1ccc(-n2c(C)cc(C(=O)Cn3c(NCCO)nc4ccccc43)c2C)cc1,50µM,.,50µM,?,.,?
CC(C)(C)Sc1ccc(N)nc1,50µM,.,?,.,?,.
COc1cc(OC)c(CNC2CCCCCC2)cc1Br,35µM,.,?,.,.,10µM
CCN(CC1CCOC1)C(=O)CCc1c(C)c2ccc(OC)cc2oc1=O (stereo not drawn),/,/,/,/,.,/
O=C(COC(=O)c1nn(-c2ccccc2)c(=O)c2ccccc12)Nc1ccccc1Cl,/,/,/,/,.,/
Cc1ccc(Cl)cc1N1CCN(CC(O)COCc2ccco2)CC1 (stereo not drawn),11µM,?,50µM,?,10µM,7.1µM
Cc1nc2ccc(S(=O)(=O)N(CC(=O)N3CCCCC3)Cc3ccccc3)cc2s1,/,/,/,/,.,/
Cc1cc(C(=O)Nc2ccccc2C(=O)O)ccc1NC(=O)COc1ccccc1Cl,22.4µM,.,.,.,.,.
COc1ccccc1Nc1nc(-c2cccc([N+](=O)[O-])c2)nc2ccccc12,.[0.501 µM],79.4µM,?,.,?,?
OC(COc1ccc2cc(Br)ccc2c1)CN1CCCC1 (stereo not drawn),.[12.7 µM],79µM,.,.,.,.
Cc1nc(N2CCC(C(O)c3nccn3C)CC2)c2sccc2n1 (stereo not drawn),/,/,/,/,.,/
Cc1nc(-c2ccccc2)n(Cc2cccc(C(F)(F)F)c2)c(=O)c1CCO,/,/,/,/,.,/
O=C(Nc1ccc(Cl)cc1)[C@@H]1[C@@H]2C(=O)N(c3cccc(F)c3)C(=O)[C@@H]2[C@H]2C=CC=NN21,8.91µM,.,.,.,.,?
O=C(CN(c1ccccc1F)S(=O)(=O)c1ccccc1)Nc1ccccc1,/,/,/,/,.,/
COc1ccc(Cl)cc1S(=O)(=O)N1CCCC(Cn2c(C)nc3cccnc32)C1 (stereo not drawn),/,/,/,/,.,/
Cc1cc(C)c(NC(=O)c2sc3nc(C)[nH]c(=O)c3c2C)c(C)c1,.,.,.,/,.,/
Cc1cccc(OCc2nc(C#N)c(N3CCCC3)o2)c1,/,.,39.8µM,?,.,.
COC(=O)c1[nH]c(C)c(/C(O)=C2\C(=O)C(=O)N(CCN3CCOCC3)C2c2cccnc2)c1C (stereo not drawn),?,.,.,.,.,22µM
Cn1nc(C2CCN(C(=O)c3ccoc3)CC2)c2c1CCOC2,/,/,/,/,.,/
COc1ccc(OC)c(-c2csc(NC(=O)Cc3cc(OC)c(OC)c(OC)c3)n2)c1,.,.,.,.,.,.
Cc1cccc(C)c1Nc1nnc(SCC(=O)Nc2ncc(C(F)(F)F)cc2Cl)s1,2.2µM,.,.,.,.,25µM
COc1cc(C(C#N)N2N=C(c3ccccc3)CC2c2ccccc2)ccc1O (stereo not drawn),.,.,.,.,.,.
SMILES,G9a inh,Sfp PPTase inh,BAZ2B inh,HP1b binding inh,12-LOX inh,JMJD2A Tudor
CCCCN(CC)S(=O)(=O)c1ccc(C(=O)N(CCCN(C)C)c2nc3cc(C)cc(C)c3s2)cc1,45µM,50µM,?,.,?,?
CC(=O)N1CCC(N(CCN2CCOCC2)C(=S)Nc2ccc(C)cc2)CC1,?,50µM,.,.,.,.
COc1cc(C2C(C(=O)Nc3ccccc3)=C(C)Nc3nc(CCCO)nn32)cc(OC)c1OC (stereo not drawn),/,/,/,/,.,/
CN(CCc1ccccc1)Cc1cnc(S(C)(=O)=O)n1Cc1ccccc1F,/,/,/,/,.,/
CCOC(=O)C1=C(C)NC(=S)NC1c1ccc(-c2ccc(Cl)cc2)o1 (stereo not drawn),?,14µM,.,.,32µM,.
c1ccc(CNc2nc3ccccc3n3cnnc23)cc1,.,.,.,.,.,?
COc1ccc(C(=O)NC(c2ccccc2Cl)c2cc(Cl)c3cccnc3c2O)cc1 (stereo not drawn),.,/,.,.,.,?
Nc1ccc(S(=O)(=O)NNC(=O)C(=O)NNc2ccccc2)cc1,1.78µM,.,.,.,.,.
O=C(NC(=S)Nc1ccccn1)c1ccccc1,50µM,?,.,.,?,.
Cc1cccc(C)c1NC(=O)c1ccc2ccccc2n1,/,/,/,/,.,/
COc1ccc2c(c1)CCCN2C(=O)c1cc2cc(Cl)ccc2nc1C,/,/,/,/,44.7µM,/
O=C1NN(c2ccc(Cl)cc2)C(=O)/C1=C\c1ccc(-c2cccc(C(=O)O)c2)o1,16µM,.,56µM,45µM,40µM,35µM
CN1CCN(C(=S)NC(=O)c2cccc(S(=O)(=O)N(C)C)c2)CC1,14.1µM,?,.,.,.,.
N[C@@H](Cc1cnc[nH]1)C(=O)NCc1cccnc1Oc1ccc(F)cc1F,/,/,/,/,.,/
O=C(NNc1nc2ccccc2s1)Nc1ccccc1,.,.,.,.,.,.
COCCCn1c(Cc2csc(Nc3ccc(F)cc3)n2)nnc1SCC(N)=O,?,50µM,?,.,/,?
Cc1cccc(N2CCN(C(=O)/C=C/c3cccs3)CC2C)c1 (stereo not drawn),.,.,?,.,.,.
CC1CCN(C(=O)c2ccc(CSc3nc4ccncc4n3Cc3ccc(F)cc3)cc2)CC1,79µM,.,.,.,.,.
O=C(CCN1CCN(CCO)CC1)Nc1ccccc1,.,.,.,.,.,.
COc1cc(Cl)c(C)cc1NC(=S)NN,6.3µM,35µM,.,.,?,?
Cc1cc(C)cc(COC(=O)c2cnc(C)cn2)c1,/,/,/,/,.,/
CCCNC(=O)Cc1csc2nc(C)c(-c3cc(C)n(-c4ccc(C(C)C)cc4)n3)c(=O)n12,/,/,/,/,.,/
CC(Oc1ccc(C(F)(F)F)cc1)C(=O)NC1(C#N)CCCCC1 (stereo not drawn),/,/,/,/,.,/
CC(=O)N1CCN(S(=O)(=O)c2cccc(C(=O)OCc3csc(-c4ccccc4)n3)c2)CC1,/,/,/,/,.,/
COC(=O)NC1c2ccccc2Oc2ccc(C)cc21 (stereo not drawn),.,.,.,.,.,.
Nc1cc(Cc2ccccc2)ccc1O,/,/,/,44.7µM,5.62µM,3.16µM

# Screens deposited in PubChem by National Center for Advancing Translational Sciences (NCATS).
